One may read the inhibition as the change of the read-out against control, counted positive when it falls.

Experimental findings from PubChem BioAssay AID1986 (Sanford-Burnham Center for Chemical Genomics, 2009) are described below.

This experiment can be described thus: cell-free HIV fusion peptide-binding blockers – biochemical, uHTS, fluorescence dequenching, primary screen (AID 1986). The following applies: 30 min, stronger effect = higher value.
[1] abbreviates: measured here: repeat confirmation average inhibition, at 18.6 µM.

Out of some 290,000 compounds screened, about 890 (0.31%) were called active. Cut-off read from the data, not from the text of the source: active = inhibition mostly above about 52% (no sharp cut-off); inactive = mostly below about 76%. Only a selection was taken, and actives are over-represented in it overall.

Regarding `O=C(NCc1cc([N+](=O)[O-])ccc1O)c1cccc(NS(=O)(=O)c2ccccc2)c1`, the inhibition (at 20 µM) is 4% (inactive).

With `Cc1ccc(/C=C2\SC(=S)N(Cc3ccccc3)C2=O)o1`, for the setting “at 20 µM”, the inhibition was -3.6% (inactive).

For the compound `Cc1ccc(NC(=O)CSc2nncn2-c2ccccn2)cc1Cl`, the inhibition (at 20 µM) is 1.2% (inactive).

In the case of `COc1cccc2c(=O)c(C(=O)O)c[nH]c12`, for the setting “at 20 µM”, the inhibition is 2% (inactive).

`COc1cccc(NC(=O)Cc2c(O)c3ccccc3[nH]c2=O)c1`: the inhibition (at 20 µM) is -2.3% (inactive).

As for `COc1cc(OC)c(OC)cc1CN1CCc2ccccc2C1`, the inhibition (at 20 µM) was 1% (inactive).

As for `O=C(Nc1ccccc1C(=O)O)/C(=C/c1ccc([N+](=O)[O-])cc1)NC(=O)c1ccc(Br)o1`, the inhibition (at 20 µM) was 20.5% (inactive).

For the compound `O=C(c1ccco1)N1CCN(c2ccc([N+](=O)[O-])c(N3CCOCC3)c2)CC1`, the inhibition (at 20 µM) is 0.8% (inactive).

For `CC(=O)c1sc(Nc2cccc(C)c2)nc1C`, the inhibition (at 20 µM) is 0.2% (inactive).

`O=C(NCCSCc1c(F)cccc1Cl)c1ccco1`: under “at 20 µM”, the inhibition was -1.3% (inactive).

For the compound `COCCCN(C(=S)NC(=O)C(C)(C)C)c1c(N)n(Cc2ccccc2)c(=O)[nH]c1=O`, under “at 20 µM”, the inhibition was -2.2% (inactive).

Turning to `O=C1c2cccc3c(N4CCCCC4)ccc(c23)C(=O)N1c1ccccc1O`, under “at 20 µM”, the inhibition is 100% (active).

With `CCN1CCc2c(sc(NC(=S)NC(=O)c3ccccc3)c2C#N)C1`, for the setting “at 20 µM”, the inhibition was 26.3% (inactive).

Turning to `Cc1ccc(-n2c(=O)c3ccc(C(=O)NCc4ccco4)cc3n(Cc3ccccc3C#N)c2=O)cc1`, the inhibition (at 20 µM) is -1.1% (inactive).

As to `COC(=O)N=Nc1c(O)n(Cc2ccccc2)c2ccccc12`, the inhibition (at 20 µM) is -1.9% (inactive).

Take `COCCN1C(=O)/C(=C/c2ccc(N3CCCC3)cc2C)SC1=S`: where the note is “at 20 µM”, the inhibition is 147% (inactive).

Take `CCCOc1ccc(-c2cc(C(F)(F)F)c(C#N)c(SCC(=O)O)n2)cc1`: where the note is “at 20 µM”, the inhibition was 29.9% (inactive).

`COc1ccc(-c2csc(NC(=O)c3ccccc3NS(=O)(=O)c3ccc(F)c(F)c3)n2)cc1`: the inhibition (at 20 µM) is 65% (active).

`c1cc(CNc2ccc3c(c2)OCO3)ccn1`: for the setting “at 20 µM”, the inhibition was 4.7% (inactive).

In the case of `CC1CCC2(CC1)NC(=O)N(Cc1cc(=O)n3ccsc3n1)C2=O` (centres undefined), the inhibition (at 20 µM) was -0.3% (inactive).

For the compound `O=C1OC(c2ccc(F)cc2)=C/C1=C\c1ccc(O)cc1`, for the setting “at 20 µM”, the inhibition was 1.8% (inactive).

As for `O=C(N/N=C/c1ccccc1C(=O)O)c1cc(-c2ccc3c4c(cccc24)CC3)n[nH]1`, the inhibition (at 20 µM) is 69.6% (active).

On to `Cc1ccc(O)c(C(=O)c2cc(C#N)c(=O)n(-c3nccs3)c2)c1`, for which the inhibition (at 20 µM) was 143% (inactive).

On to `Cc1ccc(S(=O)(=O)N/N=C\c2cc([N+](=O)[O-])ccc2Cl)cc1`, for which the inhibition (at 20 µM) is 2.5% (inactive).

With `N#C/C(=C/c1ccc(-c2ccccc2)o1)c1nc(-c2cccs2)cs1`, the inhibition (at 20 µM) is 62.6% (active).

With `COc1cc(/C=N/NC(N)=O)cc([N+](=O)[O-])c1O`, the inhibition (at 20 µM) was -1.1% (inactive).

`O=C1CC(c2ccccc2)=NN1c1nc(-c2ccccc2)cs1`: where the note is “at 20 µM”, the inhibition is 58% (active).

With `CC(Oc1ccccc1)C(=O)NNC(=O)c1cccs1` (centres undefined), the inhibition (at 20 µM) is -0.2% (inactive).

Turning to `O=C(OCCN1C(=O)c2cccc3c(N4CCOCC4)ccc(c23)C1=O)c1cccc(Cl)c1`, the inhibition (at 20 µM) was 151% (inactive).

In the case of `Cc1ccc(-c2nc(C=Nc3ccccc3)c(O)o2)cc1`, the inhibition (at 20 µM) was -1.7% (inactive).

For the compound `CC1C(=O)N2CCCc3cc(NS(C)(=O)=O)cc1c32` (centres undefined), the inhibition (at 20 µM) was 2.3% (inactive).

In the case of `CC(C)(C)C(=O)Nc1ccc(C(=O)Nc2cccc(Oc3ccc(C(=O)O)c(C(=O)O)c3)c2)cc1`, the inhibition (at 20 µM) was 37.8% (inactive).

For the compound `COc1cc(/C=C2/C(=O)NN(c3cccc(Cl)c3)C2=O)cc(Br)c1O`, the inhibition (at 20 µM) is 102% (active) and the inhibition under setting [1] turned out to be 95.1%.

`O=C(OCCN1C(=O)c2cccc3c(N4CCOCC4)ccc(c23)C1=O)c1cc(Cl)cc(Cl)c1`: the inhibition (at 20 µM) was 88.8% (active).

For the compound `COc1ccc(/C=C2\N=C(c3ccc(C)cc3)OC2=O)cc1`, the inhibition (at 20 µM) was 1.1% (inactive).

With `CCc1ccc(N=C2NC(=O)/C(=C/c3ccc(OCC(=O)O)c(OC)c3)S2)cc1`, the inhibition is, setting by setting: (at 20 µM) 55.1% (inactive); under setting [1], 26.6%.

For `COc1ccccc1/C=C/C=C1N=C(/C=C/c2ccc(Cl)cc2)OC/1=O`, the inhibition (at 20 µM) was 56.4% (inactive) and the inhibition under setting [1] is -0.4%.

Regarding `NC1=NC(=O)/C(=C\c2cc([N+](=O)[O-])ccc2Cl)S1`, the inhibition (at 20 µM) is -3.5% (inactive).

As for `COCCCn1c(=O)/c(=C\c2ccccc2OC(C)C)s/c1=C(/C#N)C(=O)Nc1ccc(C(=O)O)cc1`, the inhibition (at 20 µM) was 77.3% (active).

With `Cn1c(CC(=O)Nc2ccc(Cl)cc2)nnc1SCC(=O)N1CCOCC1`, for the setting “at 20 µM”, the inhibition is -1% (inactive).

Take `CC(=O)Nc1ccc(NC(=O)CC2Nc3cccc4cccc(c34)NC2=O)cc1` (centres undefined): the inhibition (at 20 µM) was 67.6% (inactive) and the inhibition under setting [1] is -1.4%.

Consider `CC(/C=C1\SC(=S)N(CC(=O)O)C1=O)=C\c1ccccc1`, for which the inhibition (at 20 µM) was 35.8% (inactive).

Regarding `Oc1ccc(Cl)cc1N=Nc1ccccc1`, the inhibition (at 20 µM) is -2.6% (inactive).

With `O=C(O)c1ccccc1-c1ccc(/C=C2\SC(=O)N(c3ccccc3)C2=O)o1`, the inhibition (at 20 µM) is 11% (inactive).

As to `COC(=O)CCc1nc2cc(Cl)ccc2n(Cc2ccccc2)c1=O`, the inhibition (at 20 µM) is 0% (inactive).

Regarding `N#Cc1c(N)sc2c1CCCCCC2`, for the setting “at 20 µM”, the inhibition is -2% (inactive).

On to `NS(=O)(=O)c1ccc(-c2ccc(C=C3C(=O)c4ccccc4C3=O)o2)cc1`, for which the inhibition (at 20 µM) is 1.7% (inactive).

With `N#C/C(=C/c1ccccc1OCc1ccc(F)cc1)c1ccc(C(=O)O)cc1`, the inhibition (at 20 µM) is 31% (inactive).

Regarding `Cc1ccc(N/N=C/c2ccc3c(c2)OCCO3)cc1Cl`, the inhibition (at 20 µM) was 2.7% (inactive).

On to `O=C(O)c1ccc(-n2cccc2/C=C2/SC(=O)N(CC(=O)N3CCCC3)C2=O)cc1`, for which the inhibition (at 20 µM) is 33.4% (inactive).

Turning to `CCOc1cc(/C=C2\SC(=Nc3ccc(F)cc3)N(c3ccc(F)cc3)C2=O)ccc1OCC(=O)O`, the inhibition (at 20 µM) was 41.5% (inactive).

As to `COc1cc(/C=C2/SC(=O)NC2=O)ccc1Oc1ccc([N+](=O)[O-])cc1[N+](=O)[O-]`, the inhibition was 74.1% (inactive) (at 20 µM) and 9.9% under setting [1].

Take `CCCc1nc(SC)[nH]c(=O)c1C`: the inhibition (at 20 µM) is -0.9% (inactive).

In the case of `COCCCN(C(=O)c1ccco1)c1nc(-c2ccc(OC)cc2)cs1`, where the note is “at 20 µM”, the inhibition is 2.9% (inactive).

Take `O=C1NC(=Nc2ccc3ccccc3c2)S/C1=C/c1ccco1`: the inhibition (at 20 µM) is 54.8% (active).

Take `CC(C)CC1=C/C(=C/c2ccc(-c3ccccc3)o2)C(=O)O1`: the inhibition (at 20 µM) was 51.7% (active).

As to `Cn1cc(/C=C2\SC(=S)N(NC(=O)c3ccccc3Cl)C2=O)c2ccccc21`, the inhibition runs as follows: (at 20 µM) 66.4% (active); under setting [1], 117%.

In the case of `Cc1ccc(NC(=S)N(Cc2ccc(Br)cc2)Cc2ccc(C(=O)O)cc2)cc1C`, the inhibition (at 20 µM) was 36.8% (inactive).
